Bioassay records: PubChem, National Center for Advancing Translational Sciences (NCATS)
Compounds with a hit are over-represented: about 1.7% of the library has one in this group of screens.
HEK293 tox – qHTS of GLP-1 Receptor Inverse Agonists: Cytotox Screen; HEK293 cAMP-luciferase reporter cells, luminescence, 24 h; Potency, µM (top dose mostly 38.3 µM), for the others: at the highest dose activity change, negative = inhibition, hits mostly inhibitors; 410,000 compounds, 0.13% hits; AID 624418, 2012;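 further: loss of luciferase light is scored as toxicity; on the % scale 0 is the no-effect control and ±100 the full control effect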
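1536-well qHTS counterscreen of the MLSMR; 200 cells/uL, 12 h pre-incubation, 23 nL cpd, 24 h at 37 deg C 5% CO2, luciferase detection reagent, 12 min RT, luminescence. Inhibition = undesired.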
GLP-1R agonist – qHTS of GLP-1 Receptor Agonists | Glucagon-like peptide 1 receptor (Homo sapiens), P43220 | HEK293 GLP-1R CRE-luciferase, luminescence, 4-6 h; cells express a hypersensitive GLP-1R form | Potency, µM (doses to about 45.6 µM), for inactives: at the highest dose activation, actives largely listed as activators | 380,000 compounds, 0.007% hits | AID 624172, 2012; further: % of control where 0% means no effect
PTHR1 agonist – qHTS for PTHR1 Agonists: Primary Screen; HEK293 GP2 PTHR1 cells, GloSensor cAMP luminescence, 1 h; Parathyroid hormone/parathyroid hormone-related peptide receptor (Homo sapiens), Q03431; Potency, µM (series often up to 115 µM), inactives show at the highest dose activation, usual class: activators; AID 743266, 2014; 410,000 compounds, 0.075% hits; further: nearly all actives have a fitted effect of over 55% in size
Target sequence (Q03431 whole entry, looked up): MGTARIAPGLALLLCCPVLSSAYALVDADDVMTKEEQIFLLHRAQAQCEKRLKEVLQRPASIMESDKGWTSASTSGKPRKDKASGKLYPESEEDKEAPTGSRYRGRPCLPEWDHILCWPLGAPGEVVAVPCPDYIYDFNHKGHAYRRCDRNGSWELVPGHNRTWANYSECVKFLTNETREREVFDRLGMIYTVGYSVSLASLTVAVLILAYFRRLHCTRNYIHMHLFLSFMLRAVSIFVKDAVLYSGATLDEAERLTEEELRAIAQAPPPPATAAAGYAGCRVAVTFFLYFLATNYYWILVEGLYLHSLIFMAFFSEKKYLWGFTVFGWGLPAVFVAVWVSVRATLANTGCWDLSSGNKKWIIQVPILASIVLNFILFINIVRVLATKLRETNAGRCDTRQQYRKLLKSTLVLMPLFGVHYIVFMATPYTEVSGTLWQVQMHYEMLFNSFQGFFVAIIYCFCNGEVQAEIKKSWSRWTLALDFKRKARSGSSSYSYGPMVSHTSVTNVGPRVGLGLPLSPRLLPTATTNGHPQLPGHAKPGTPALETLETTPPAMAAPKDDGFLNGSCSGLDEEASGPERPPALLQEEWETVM
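HEK-293-derived GP2 cells expressing PTHR1 and a GloSensor cAMP reporter, 3,000/well, plated overnight, given luciferin plus IBMX (each 0.5 mM as added) for 1 h at 37 °C, then compound for 1 h at 37 °C. Luminescence was read after 15 min at room temperature.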
GLP1R inv ag – qHTS of GLP-1 Receptor Inverse Agonists (Inhibition Mode); HEK293 GLP-1R CRE-luciferase, luminescence, 24 h; GLP-1R form is constitutively active; Potency, µM (top dose mostly 38.3 µM), for inactives: at the top dose activity change, negative = inhibition, usual class: inhibitors; 410,000 compounds, 1.6% hits; AID 624417, 2012; further: on the % scale 0 is the no-effect control and ±100 the full control effect; nearly all actives have a fitted effect of over 55% in size
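Cells are plated, allowed 12 hours at 37 deg C, then treated with compounds for 24 hr before luciferase detection reagent is added and luminescence is read after 12 min at room temperature. The HEK293 line carries constitutively active GLP-1R with a cAMP-responsive reporter.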
Starred values were filed as active, the others as inactive; i = inactive; u = inconclusive; x = not tested or not shown; ! = a repeat was not active; [ ] = another dose, or the depositor's remark. The call rests on the fitted dose curve; in most records, active means well fitted curve in the direction sought with a large enough effect; inconclusive means small, poorly fitted or top-dose-only effect, or another doubt; inactive means no such curve, though single readings can be large; an effect the other way counts as inactive or inconclusive. Potency means the concentration at half of the fitted maximal effect.

SMILES	HEK293 tox	GLP-1R agonist	PTHR1 agonist	GLP1R inv ag
Cc1ccc(OCCCNC2CCCC2)cc1	1%	-5%	-5%	0%
C=C(C)CNC(=S)NNC(=O)CCn1c2cc(Cl)ccc2c2ccc(Cl)cc21	-8%	-12%	-17%	11µM*
CCc1ccc(OCCNC(=O)c2ccccc2SCc2ccccc2)cc1	4%	-2%	-12%	7.1µM*
Cc1ccc(CO/N=C/C2=C(Cl)c3ccccc3CC2)cc1	22%	-1%	i	-21%
Cc1ccccc1CS(=O)(=O)c1nnc([C@H](Cc2ccccc2)NC(=O)OC(C)(C)C)o1	u	-17%	-19%[57.5 µM]	10µM*
CC1CCN(C(=S)c2cn(Cc3ccc(F)cc3)c3ccccc23)CC1	-17%	-1%	-9%[57.5 µM]	7.1µM*
CC(C)N1CCC2(CC1)N=C(c1ccc3c(c1)OCO3)CC(c1cc(Cl)ccc1O)N2 (configuration not stated)	u	-40%	-19%	11µM*
Cc1ccc(C)c(-n2c(CCC(=O)O)ccc2-c2ccc(Cl)cc2)c1	-11%	x	-16%	u
CCCCNC(=O)CNC(=S)N(Cc1ccccc1)Cc1cccs1	2%	11%	-1%	5µM*
CCn1cc(C(=O)NCCCN2CCC(C)CC2)c(=O)c2cc(S(=O)(=O)N(C)C3CCCCC3)ccc21	u	7%	-46%	10µM*
CCN(C(=O)c1ccncc1)c1c(N)n(Cc2ccccc2)c(=O)[nH]c1=O	0%	-15%	-23%	13%
CC(C)C(=O)OCC(=O)[C@@]12OC(C3CCCCC3)O[C@@H]1CC1C3CCC4=CC(=O)C=C[C@]4(C)C3[C@@H](O)C[C@@]12C (some centres not stated)	x	-3%	x	x
Cc1ccc(NC(=O)c2ccc3c(O)c(S(=O)(=O)c4ccccc4)c(=O)[nH]c3c2)cc1Cl	14%	x	i	16%
OC(CNCCNc1ncccc1C(F)(F)F)Cn1ccc2ccccc21 (configuration not stated)	-5%	22%	i	10µM*
CC1=C(C(=O)OC2CCCCC2)C(c2ccco2)C2=C(CC(C)(C)CC2=O)N1 (configuration not stated)	4%	1%	-17%	8.9µM*
COc1ccccc1NC(=O)C1=C(C)Nc2nc(SCc3cccc(F)c3)nn2C1c1ccc(C(=O)O)cc1 (configuration not stated)	-10%	x	-8%	-8%
O=C(N/C(=C\c1ccc(Cl)cc1)C(=O)N1CCCCC1)c1ccco1	-4%	10%	-16%	10µM*
COc1ccc(C(=O)c2ccc(Cl)cc2)c2ccccc12	-10%	0%	i	10µM*
Cc1cc(N2CCN(C)CC2)nc2ccc(NC(=O)Nc3cccc(Cl)c3)cc12	u	x	i	10µM*
O=C(NCCc1ccccc1)c1c(O)c2ccccc2[nH]c1=O	-7%	-7%	-4%	-2%
c1ccc(-n2cnnn2)cc1	x	-3%	x	x
O=C(NCc1ccc2c(c1)OCO2)c1ccc(CSCc2ccccc2Cl)o1	2%	3%	-14%	10µM*
CC(NC(=O)CN(C)Cc1nc2ccccc2c(=O)[nH]1)c1ccccc1 (configuration not stated)	-1%	-2%	i	22%
CCc1cccc(C)c1NC(=S)NCCc1c(C)[nH]c2ccc(C)cc12	u	-5%	-73%	u
CN(Cc1nc2ccccc2c(=O)[nH]1)Cc1nc2ccsc2c(=O)[nH]1	13µM*	6%	-25%	-18%
SMILES	HEK293 tox	GLP-1R agonist	PTHR1 agonist	GLP1R inv ag
Cc1cc(C)cc(NC(=O)C2CCCN(C(=O)c3cnn(-c4ccccc4)c3-n3cccc3)C2)c1 (configuration not stated)	-21%	x	-19%	10µM*
CN(C)[C@H]1C(=O)C(C(=O)NCN2CCCC2)=C(O)[C@]2(O)C(=O)C3=C(O)c4c(O)cccc4[C@](C)(O)[C@H]3C[C@H]12	x	-5%	x	x
Cc1ccc(C(=O)[C@H](C)CN2CCCCC2)cc1	x	-6%	x	x
Cn1nc(C(F)(F)F)c(C(=O)Nc2ccc(F)cc2F)c1Sc1cccc(Cl)c1	-1%	-10%	i	13µM*
O=C(CSc1nnc(SCc2cccc3ccccc23)s1)N/N=C/c1c[nH]c2ccccc12	-6%	3%	-24%	5.6µM*
Fc1ccc(-n2cc(-c3ccccc3)c3c(NCCc4ccccc4)ncnc32)cc1	3%	x	-20%	7.9µM*
CNC(=S)N1N=C(c2ccc(C)cc2)CC1c1ccc(OC)cc1 (configuration not stated)	-4%	-3%	-2%[57.5 µM]	10µM*
CC(C)Cn1c(-c2ccccc2)nc2ccccc2c1=O	-6%	7%	-2%	2.8µM*
COc1ccc(OCC(O)Cn2c(=N)n(CCN3CCCCC3)c3ccccc32)cc1 (configuration not stated)	u	4%	-4%[57.5 µM]	10µM*!
COc1ccccc1N1CCN(C(=O)CCc2c(C)nn(-c3ccc(N4CCCC4)nn3)c2C)CC1	0%	x	-3%	2%
CN1[C@@H]2CC(OC(=O)[C@@H](CO)c3ccccc3)C[C@@H]1[C@H]1O[C@H]12 (some centres not stated)	x	10%	x	x
COc1cc(Cn2c3ccc(NC(=O)CCc4ccccc4)cc3c(=O)n2C)ccc1F	u	9%	-35%	2.2µM*
CC(=O)NNC(=O)c1[nH]c2ccc(Cl)cc2c1-c1ccccc1	-9%	1%	i	u
FC(F)(F)c1cccc(Cc2noc(CN3CCC(c4ccncc4)CC3)n2)c1	-4%	27%	-36%	2.5µM*
CC(C)COc1ccc(C(=O)Nc2sc3c(c2C(=O)O)CC(C)(C)OC3)cc1	-23%	1%	-32%	11µM*
O=C(CC(c1ccccc1)c1ccccc1)NCC1CCCO1 (configuration not stated)	0%	4%	-3%[57.5 µM]	-9%
CCOc1cc(CNCCSc2nnnn2C)cc(Br)c1OCc1ccccc1F	-24%	19%	-6%[57.5 µM]	u
COc1ccc(OC)c(CNC(=O)C(C)n2c(C)c3cnn(-c4ccccc4)c(=O)c3c2C)c1 (configuration not stated)	-2%	x	i	2%
